In all, about 360,000 compounds went through this assay and about 25,000 (6.9%) were called active. About 9% were inconclusive and are not listed. Calls follow the shape of the dose curve; as a rule, active = well fitted inhibition curve with a large enough effect; inconclusive = small, poorly fitted or top-dose-only effect; inactive = flat fitted curve, though single readings scatter. The entries come from a sample that favours actives as a whole. Entries that show only a call come without a potency.
What follows are molecules tested against Luciferin 4-monooxygenase (Photinus pyralis) (UniProt P08659) (assay: qHTS profiling assay for firefly luciferase inhibitor/activator using purifed enzyme and Km concentrations of substrates (counterscreen for miR-21 project)). Details: purified FLuc, luminescence inhibition; series mostly up to 57.5 µM.
How it was run: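 Purified P. pyralis luciferase, 10 nM final, with Km-level 10 uM D-luciferin and 10 uM ATP in 50 mM Tris acetate pH 7.5, 10 mM Mg acetate, 0.01% Tween-20, 0.05% BSA; 6-point qHTS titration about 60 µM downward; luminescence read.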
Also: nearly all actives have a fitted effect of over 55% in size.
Potency is read from the fitted curve at half-maximal effect.

Chain of Luciferin 4-monooxygenase (Photinus pyralis) (P08659 whole entry, looked up): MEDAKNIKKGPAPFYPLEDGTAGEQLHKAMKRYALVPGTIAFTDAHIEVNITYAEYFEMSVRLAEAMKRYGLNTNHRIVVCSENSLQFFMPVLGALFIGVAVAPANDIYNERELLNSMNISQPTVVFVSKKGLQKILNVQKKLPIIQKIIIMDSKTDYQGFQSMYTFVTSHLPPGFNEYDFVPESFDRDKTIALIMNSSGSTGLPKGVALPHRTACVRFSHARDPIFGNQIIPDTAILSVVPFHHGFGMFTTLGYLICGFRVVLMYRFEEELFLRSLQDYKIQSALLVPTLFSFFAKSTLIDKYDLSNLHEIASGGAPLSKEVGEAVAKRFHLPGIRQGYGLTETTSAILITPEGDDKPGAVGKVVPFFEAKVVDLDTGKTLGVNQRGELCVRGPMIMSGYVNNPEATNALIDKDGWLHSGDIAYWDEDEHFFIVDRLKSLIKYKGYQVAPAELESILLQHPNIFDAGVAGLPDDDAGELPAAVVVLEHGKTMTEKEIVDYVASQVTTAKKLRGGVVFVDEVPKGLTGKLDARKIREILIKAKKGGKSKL

Compound	Potency
COc1ccc(OCc2ccc(-c3nc(C#N)c(N4CCN(c5ccccc5)CC4)o3)o2)cc1	inactive
O=C(Nc1ccccn1)C1CCN(S(=O)(=O)c2ccccc2)CC1	23.9 µM (active)
Cc1nc(-c2ccc(NC(=O)c3cccs3)cc2)cs1	0.426 µM (active)
CC(=O)O[C@H]1c2ccccc2-c2ccccc2[C@@H]1OC(C)=O	inactive
COc1ccccc1/C=C/c1nc(C#N)c(NC(C)c2ccccc2)o1 (centres undefined)	inactive
Cc1onc(-c2ccccc2Cl)c1C(=O)NCCn1ccc2ccccc21	inactive
CNC(=O)c1csc(-c2ccccc2)n1	inactive
Cc1ccc(-n2c(=O)c3cccnc3n2CC(=O)Nc2ccccc2C(F)(F)F)cc1C	inactive
COc1ccc(NC(=O)c2cnc(NS(=O)(=O)c3ccccc3)nc2)cc1	inactive
CC(=O)c1cc2c(cc1N)OCO2	inactive
O=C(NCCOc1cccnc1)c1ccc(OC2CCN(Cc3ccccn3)CC2)cc1	inactive
CC(=O)N/C(=C/c1ccc(Cl)cc1)C(=O)NCCc1c[nH]c2ccccc12	inactive
Cc1ccc(F)cc1S(=O)(=O)Nc1cccc(C(=O)N2CCCC(C(N)=O)C2)c1 (centres undefined)	inactive
CCOC(=O)c1c(/N=C/C2C(=O)CC(C)(C)CC2=O)sc(C)c1C	inactive
O=C(Nc1ccccc1F)c1ccc2c(c1)OCO2	19 µM (active)
COc1ccc(C(=O)O/N=C(\N)c2ccccn2)cc1[N+](=O)[O-]	12 µM (active)
Cc1ccc(NC(=O)Nc2sc3nc4n(c(=O)c3c2C)CCC(C)CC4)c(Cl)c1 (centres undefined)	inactive
CCOC(=O)CSc1nnc(CNc2nc(-c3ccccc3)cs2)n1C	inactive
O=C(NCCc1ccc(Cl)cc1)c1ccc2c(c1)N(Cc1ccc(F)cc1)C(=O)CS2	inactive
Cc1ccc(OCC(=O)Nc2ccc(Cl)c(-c3nc4ccccc4[nH]3)c2)cc1C	inactive
CCCOc1cccc(C(=O)Nc2cccc(NC(=O)c3ccc(C(C)(C)C)cc3)c2)c1	1.69 µM (active)
CNc1nc(-c2ccccc2)cc(-c2ccccc2)n1	inactive
CCOCCCn1c(SCC(=O)Nc2ccc(CC)cc2)nc2ccccc2c1=O	inactive
CC(=O)N1c2ccccc2CC1C(=O)N1CCN(c2ccc(F)cc2)CC1 (centres undefined)	inactive
CCOc1ccccc1C1CC(c2cccc(NS(C)(=O)=O)c2)=NN1C(=O)c1ccccc1 (centres undefined)	inactive
Cc1ccc(Nc2nc(-c3sc(NC(=O)c4ccccc4)nc3C)cs2)cc1	12 µM (active)

Compound	Potency
COc1ccc(Cl)cc1NC(=O)CN(C)C(=O)c1ccc2n[nH]nc2c1	inactive
COc1ccc(/C=N/NC(=O)CNC(=O)c2ccc(S(=O)(=O)N3CCCC3)cc2)c(OC)c1	inactive
Cc1nc(N2CCOCC2)c2c(C(=O)NCc3cccc(Cl)c3)c(C)oc2n1	inactive
COc1cccc(NC(=O)N2CCN(C(=O)c3nsc4ccccc34)CC2)c1	inactive
Cc1ccc(NC(=O)c2cc(S(=O)(=O)NCCC3=CCCCC3)ccc2F)cc1C	inactive
O=C(c1cc(-c2ccc(F)cc2)on1)N1CCN(c2ccc(F)cc2)CC1	inactive
CCN(CC)c1ccc(/C=N/Nc2nc(C)cc(=O)[nH]2)cc1	19 µM (active)
COc1ccc(CNC(=O)Cn2nnc(-c3ccc(S(C)(=O)=O)cc3)n2)cc1	inactive
COc1ccc(NC(=O)C(Br)C(C)C)cc1 (centres undefined)	inactive
O=C(CSc1cn(CC(=O)N2CCOCC2)c2ccccc12)Nc1ccccc1	inactive
COC(=O)CNC(=O)c1cc(-c2ccncc2)nc2ccccc12	inactive
COc1ccc(S(=O)(=O)NCC2CCCN(C(=O)c3occc3C)C2)cc1 (centres undefined)	inactive
CS(=O)(=O)c1ccc(C(=O)OCC(=O)NNC(=O)COc2ccc(Cl)cc2)cc1	inactive
COc1ccc(C(C#N)Nc2ccc(C)cc2)cc1 (centres undefined)	1.69 µM (active)
CCOC(=O)N1CCN(S(=O)(=O)c2ccc3c(c2)C(C)C(=O)N3)CC1 (centres undefined)	inactive
CCOC(=O)c1oc2ccc(S(=O)(=O)n3nc(-c4ccccc4OC)cc3N)cc2c1C	inactive
Cc1cc(C(=O)N/N=C/c2ccccn2)c2ccccc2n1	inactive
Cc1ccc(Nc2nnc(SC(C)C(=O)NC3CC3)s2)cc1 (centres undefined)	inactive
O=C(Nc1ccccc1C(=O)O)c1cc(S(=O)(=O)N2CCCCC2)cs1	23.9 µM (active)
CCN(C(=O)COC(=O)Cc1c(F)cccc1Cl)c1c(N)n(Cc2ccccc2)c(=O)[nH]c1=O	inactive
COc1ccccc1NC(=O)c1sc2nc(C)c(C(=O)Nc3ccc(Cl)cc3)c(-c3ccc(Br)cc3)c2c1N	inactive
COc1cc(/C=C(/NC(=O)c2ccccc2)C(=O)Nc2cccc(O)c2)c([N+](=O)[O-])cc1OC	inactive
CC(C)CC(=O)NC(=S)NCc1ccccc1	inactive
Cc1cc2nc(-c3ccc(NC(=O)c4cccnc4)cc3)oc2cc1C	6.75 µM (active)
CCOC(=O)C1=C(c2ccccc2)O/C(=C(/C(=O)OC)C(F)(F)F)S1	inactive
O=C(c1cccs1)N1CCN(C(=O)N2CCOCC2)CC1	inactive

Compound	Potency
COc1ccc(C(=O)Cc2cnn(-c3ccccc3)c2)c(O)c1	3.38 µM (active)
O=C(NNS(=O)(=O)c1ccc(F)cc1)c1cnccn1	inactive
COc1ccc(CNC(=O)Cc2ccc(-c3ccccc3)cc2)cc1OC	inactive
COc1ccc(/C=C/c2nnc(NC(=O)C(C)C)s2)cc1	2.69 µM (active)
N#Cc1nc(Cc2ccccc2)oc1NCCc1ccccc1	16.9 µM (active)
COc1ccc([C@H]2CC(=O)C=C(c3ccc(OC(F)(F)F)cc3)C2)cc1OC	inactive
CC(C)N(Cc1nnc(-c2ccc(Cl)cc2)o1)C(=O)C1=COCCO1	inactive
Oc1c(C(c2ccccc2Cl)N2CCOCC2)sc2nc(-c3ccco3)nn12 (centres undefined)	inactive
COc1ccc(CNc2nc(-c3ccccc3)nn2C(=O)c2ccccc2OC)cc1	inactive
CC(=O)Nc1ccc(NC(=O)[C@@H](NC(=O)c2cccc(C)c2)C(C)C)cc1	inactive
COc1ccc(C(=O)Nc2cccc(S(C)(=O)=O)c2)cc1	16.9 µM (active)
Cc1cccc(NC(=O)CSc2nc3c([nH]c4ccccc43)c(=O)n2-c2cc(C)cc(C)c2)c1	inactive
Cc1cccc(CNC(=O)c2cnc3sc(N4CCCCC4)nn3c2=O)c1	inactive
NC(=O)c1ccsc1NC(=O)COC(=O)COc1ccc(C=O)cc1	inactive
COc1ccc(C=C(C#N)C#N)c(CSc2ccccn2)c1	inactive
Cc1ccc2nc(/C(C#N)=C/c3ccc(-c4ccc(C(=O)OC(C)C)cc4)o3)[nH]c2c1	inactive
COc1ccc(C2C(C(C)=O)=C(O)C(=O)N2c2nccs2)cc1 (centres undefined)	inactive
C[C@H](NC(=O)c1ccccc1)C(=O)OCC(=O)c1c[nH]c2ccccc12	inactive
COc1cccc(N2CCN(C(=O)CCCCCn3c(=O)[nH]c4ccccc4c3=O)CC2)c1	inactive
COc1ccccc1-c1nn(Cc2ccccc2)cc1C(=O)N1CCN(c2ncccn2)CC1	inactive
COc1ccccc1CNC(=O)c1ccc(-n2c(C)cc3c2CCCC3)cc1	inactive
CCOc1ccc(CCNC(=O)c2cc3c(=O)n(C)c4ccccc4c3n2C)cc1	inactive
CCCS(=O)(=O)N1CCC(n2c(C(F)(F)F)nc3cccnc32)CC1	inactive
COc1ccc(C(=O)CSc2nnc(NC(=O)C3CC(=O)N(c4cccc(OC)c4)C3)s2)cc1 (centres undefined)	inactive
O=C(NCCc1c[nH]c2ccccc12)c1cc2ccccc2oc1=O	16.9 µM (active)
Cn1c(CNc2nc(-c3ccccc3)cs2)nnc1SCC(=O)c1ccccc1	inactive

Compound	Potency
COc1ccc(C2(Nc3cccc(F)c3)C(=O)c3ccccc3C2=O)cc1	inactive
Cc1ccccc1NC(=O)NCc1ccco1	inactive
NC(=O)C1CCN(C(=O)/C(=C/c2ccco2)NC(=O)c2ccccc2)CC1	inactive
CCCCCOC(=O)NCCOC(=O)Nc1ccc(C(=O)OCC)cc1	inactive
CC(=O)c1ccc2c(c1)OCCOCCOc1ccc(C(C)=O)cc1OCCOCCO2	inactive
O=C1N(Cc2ccccc2)c2ccc(Cl)cc2C1(O)c1c[nH]c2ccccc12 (centres undefined)	inactive
CC(C)(C)OC(=O)N/N=C/c1cn(-c2ccccc2)nc1-c1cccnc1	inactive
CCOc1ccc(NC(=O)c2cnn(-c3ccccc3)c2-n2cccc2)cc1	inactive
COc1cccc2c(N/N=C/c3ccco3)cc(C)nc12	inactive
O=C(Nc1ccccc1)C1CCN(C(=O)c2ccc(Br)cc2)CC1	inactive
CCc1ccccc1OCC(=O)Nc1ccc(C)c(S(=O)(=O)N2CCCCCC2)c1	inactive
COc1ccc(/C=N/Nc2ccccc2C(=O)O)cc1	0.151 µM (active)
COc1cc2nc(NCC(C)c3ccccc3)n3nc(-c4ccccc4)nc3c2cc1OC (centres undefined)	inactive
CCCn1nnc2sc3c(c2c1=O)CCC(C)C3 (centres undefined)	15.1 µM (active)
CCOC(=O)c1c(S(=O)(=O)NCC(=O)Nc2ccc(Cl)c(C(F)(F)F)c2)c(C)n(C)c1C	inactive
COC(=O)c1sccc1S(=O)(=O)N(CC(=O)Nc1ccc(C)c(F)c1)c1ccc(C)c(C)c1	inactive
COc1cc(C(=O)NCC(c2ccco2)N2CCCC2)ccc1OCc1ccccc1 (centres undefined)	inactive
O=C1CCCc2c1nc(-c1cccc(Cl)c1)n2O	inactive
O=C(Nc1cccnc1Oc1ncnc2cc(Cl)ccc12)c1ccc(F)cc1	inactive
O=C(Nc1ccccc1Cl)N1CCC(CN2CCCCC2)CC1	inactive
O=C(/C=C/c1ccc(Cl)cc1Cl)c1cccnc1	15.1 µM (active)
Cc1cc(C)c([N+](=O)[O-])cc1-c1ccc(/C=N/NC(=O)c2nonc2N)o1	inactive
COc1ccc(OC)c(/C=C/C(=O)c2ccc3c(c2)OCO3)c1	4.78 µM (active)
Cc1c(Cl)cccc1NC(=O)C(=O)NCCc1csc2nc(-c3ccccc3F)nn12	inactive
CC(C)(C)C(=O)Nc1ccc(C(=O)N/N=C/c2ccccc2OC(=O)c2ccc(Cl)cc2Cl)cc1	inactive
N#Cc1c(N2CCCCC2)nc(N)c2c(N)nc(SCC(=O)O)cc12	8.49 µM (active)

From PubChem BioAssay AID588342 (National Center for Advancing Translational Sciences (NCATS), 2011)
